Assay outcomes: PubChem, National Center for Advancing Translational Sciences (NCATS)
HEK293 tox: HEK 293 cell cytotoxicity | HEK 293 viability, ATP luminescence (CellTiter-Glo), 48-72 h | Potency, µM (titrated, usually from 115 µM), actives largely listed as inhibitors | 94,000 compounds, 6.6% hits | AID 1345083; also: nearly all actives have a fitted effect of over 60% in size
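HEK 293 cells at 250 cells/well were exposed to compounds by pintool transfer for 48 or 72 hr at 37 degree Celsius, 5% CO2. Viability was read as ATP-coupled luminescence with CellTiter-Glo after 10 min at room temperature.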
3T3 cytotox: NIH 3T3 cell cytotoxicity | 94,000 compounds, 4.3% hits | Potency, µM (doses to about 96.7 µM), usual class: inhibitors | NIH 3T3 viability, CellTiter-Glo ATP luminescence, 48-72 h; also: nearly all actives have a fitted effect of over 55% in size
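Cells were seeded at 400 per well, treated with pin-transferred compound, and kept 48 or 72 hr at 37 °C before CellTiter-Glo addition and luminescence imaging of cellular ATP.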
GPT2 inhibitor: inhibitors of human GPT2 alanine aminotransferase; Recombinant GPT2, coupled pyruvate oxidase/HRP Amplex Red fluorescence; Potency, µM (top dose mostly 57.7 µM), actives largely listed as inhibitors; 100,000 compounds, 0.25% hits; AID 1671188; Q8TD30; also: nearly all actives have a fitted effect of over 60% in size
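Fluorescence of coupled pyruvate oxidase/HRP/Amplex Red system (50uM Amplex, 30 min, dark) reports pyruvate formed by GPT2. Enzyme reaction: 10ng/uL GPT2, 2mM L-alanine, 250uM a-KG, 30 min room temperature, pH 7.5; 50uM AOA control.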
NPR1 antag: antagonists of human natriuretic peptide receptor Npr1; 76,000 compounds, 1.6% hits; Potency, µM (highest dose often 46.3 µM), hits mostly inhibitors; P16066; HEK293 hNpr1 GloSensor cGMP, ANP-stimulated luminescence; calls by dose curve; also: nearly all actives have a fitted effect of over 60% in size
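HEK293 cells stably expressing human Npr1 and cGMP GloSensor pGS-40F, loaded 2 h with 2% GloSensor reagent, given compound 30 min at room temperature. Luminescence read before and 20 min after 0.1 nM hNppA.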
FLuc inh: inhibitors of firefly (Photinus pyralis) luciferase. P08659. purified P. pyralis luciferase, luminescence, biochemical. Potency, µM (doses to about 115 µM), actives largely listed as inhibitors. 76,000 compounds, 2.5% hits. AID 1347043; also: nearly all actives have a fitted effect of over 65% in size
Target sequence (P08659 whole entry, looked up): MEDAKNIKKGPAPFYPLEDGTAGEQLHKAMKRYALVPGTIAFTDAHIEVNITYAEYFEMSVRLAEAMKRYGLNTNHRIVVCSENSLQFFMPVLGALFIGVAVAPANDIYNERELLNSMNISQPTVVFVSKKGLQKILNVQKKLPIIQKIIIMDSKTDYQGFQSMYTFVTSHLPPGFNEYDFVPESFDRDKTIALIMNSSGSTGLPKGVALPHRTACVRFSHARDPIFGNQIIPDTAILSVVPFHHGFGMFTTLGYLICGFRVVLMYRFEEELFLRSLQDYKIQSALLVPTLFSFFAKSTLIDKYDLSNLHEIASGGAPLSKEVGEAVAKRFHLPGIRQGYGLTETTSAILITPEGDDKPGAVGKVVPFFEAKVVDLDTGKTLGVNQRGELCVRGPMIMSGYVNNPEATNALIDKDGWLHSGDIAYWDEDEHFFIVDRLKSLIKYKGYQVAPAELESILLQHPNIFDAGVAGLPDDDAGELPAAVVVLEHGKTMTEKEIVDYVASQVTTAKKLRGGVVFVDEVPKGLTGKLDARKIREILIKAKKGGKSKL
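Biochemical qHTS: compound (6-point titration) added to 10uM D-luciferin plus 10uM ATP in Tris acetate pH 7.5 buffer with Mg, Tween-20 and BSA, then purified enzyme at 10nM; light output imaged.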
Npr1 antag conf: hNpr1 antagonism, confirmation assay; shares compounds with NPR1 antag; HEK293 hNpr1 cGMP GloSensor luminescence, ANP-stimulated; Potency, µM (series often up to 57.6 µM), actives largely listed as inhibitors; 1,400 compounds, 76% hits; AID 1347044; calls by dose curve; also: nearly all actives have a fitted effect of over 70% in size
NPR2 antag: hNpr2 antagonism, selectivity versus Npr1. Potency, µM (highest dose often 57.6 µM), actives largely listed as inhibitors. HEK293 hNpr2 GloSensor cGMP luminescence, CNP-stimulated. 1,400 compounds, 67% hits. AID 1347046. shares compounds with NPR1 antag; calls by dose curve; also: nearly all actives have a fitted effect of over 70% in size
FLuc inh counter: counter-screen for Npr1 antagonists: firefly luciferase inhibitors | Potency, µM (top dose mostly 57.6 µM), usual class: inhibitors | purified FLuc enzyme, luminescence, Km substrate | 1,400 compounds, 0.7% hits | shares compounds with NPR1 antag
GloSensor ctrl: reduces cGMP signal in GloSensor control cells; AID 1347051; shares compounds with NPR1 antag; Potency, µM (top dose mostly 57.6 µM), usual class: inhibitors; HEK293 GloSensor cGMP, SNP-stimulated, luminescence; 1,400 compounds, 69% hits; calls by dose curve; also: nearly all actives have a fitted effect of over 70% in size
Of the large screens only hits and unclear results are named; the others gave an inactive call (follow-up assays come after a bar, where shown). Hits are enriched below; roughly 10% of the tested compounds scored in any of these assays. Unless noted, calls follow the shape of the dose curve; as a rule, active = well fitted curve in the direction sought with a large enough effect; inconclusive = small, poorly fitted or top-dose-only effect, or another doubt; inactive = no such curve, though single readings can be large; an effect the other way counts as inactive or inconclusive.

COc1cccc(-c2ccc(CN3C4CCC3CN(C(=O)c3ccncc3)C4)cc2)c1	HEK293 tox inconclusive, 3T3 cytotox inconclusive (no result: NPR1 antag, FLuc inh) | Npr1 antag conf 12µM | NPR2 antag 15µM | FLuc inh counter inactive | GloSensor ctrl 14µM
CN(C)c1ccc(C(=O)N2CCC3(CC2)N=C(c2ccc(Br)cc2)NO3)cc1	HEK293 tox inconclusive, NPR1 antag 11µM | Npr1 antag conf 19µM | NPR2 antag 22µM | FLuc inh counter inactive | GloSensor ctrl 15µM
CN(Cc1cccc2cnccc12)C(=O)c1cc(COc2ccc(F)cc2F)on1	HEK293 tox inconclusive, 3T3 cytotox inconclusive, NPR1 antag 11µM | Npr1 antag conf 24µM | NPR2 antag 22µM | FLuc inh counter inactive | GloSensor ctrl 19µM
O=C(c1ccc2c(c1)OCO2)N1CCC(Cc2nc(-c3ccc(F)cc3)no2)CC1	HEK293 tox inconclusive, 3T3 cytotox inconclusive, NPR1 antag 2.5µM | Npr1 antag conf 2.4µM | NPR2 antag 2.2µM | FLuc inh counter inactive | GloSensor ctrl 1.7µM
COc1ccc(OC)c(CNC(=O)c2ccc(-c3ccc(N4CCSCC4)nc3)cc2)c1	HEK293 tox inconclusive, 3T3 cytotox inconclusive, NPR1 antag 7.1µM | Npr1 antag conf 6.9µM | NPR2 antag 6.9µM | FLuc inh counter inactive | GloSensor ctrl 6.1µM
CC(C)C[C@@H]1N[C@H](C(=O)N2CCCC2)Cc2cn(Cc3nccn3C)c3cccc1c23	HEK293 tox inconclusive
COC(=O)c1ccc(COC(=O)C2=CN(C)S(=O)(=O)N=C2C)o1	NPR1 antag inconclusive | Npr1 antag conf 24µM | NPR2 antag inconclusive | FLuc inh counter inactive | GloSensor ctrl 19µM
Cc1ccc(-n2ncc3c2CCCC3NC(=O)c2cc(C(C)C)no2)cc1C (centres undefined)	HEK293 tox inconclusive, 3T3 cytotox inconclusive, NPR1 antag 14µM | Npr1 antag conf 17µM | NPR2 antag 17µM | FLuc inh counter inactive | GloSensor ctrl 12µM
Cc1ccc(C(=O)N2CCC3(CC2)COc2ccccc2NC3=O)cc1	HEK293 tox inconclusive
O=C([C@@H]1C[C@H](F)CN1C(=O)c1cccc(Br)c1)N1CCCCC1	none
CCN1C(=O)CN(C(=O)CCCc2ccccc2)CC12CCOCC2	GPT2 inhibitor inconclusive (no result: NPR1 antag, FLuc inh)
COc1ccc(CN2C[C@H](O)C[C@H]2c2nc(Cc3ccccc3)no2)cc1	HEK293 tox inconclusive, FLuc inh inconclusive
CNC(=O)CCn1ncc2cc(OCc3ccccc3-c3cccc(O)c3)ccc21	HEK293 tox 79µM, 3T3 cytotox inconclusive, NPR1 antag 11µM, FLuc inh inconclusive | Npr1 antag conf 20µM | NPR2 antag 18µM | FLuc inh counter inconclusive | GloSensor ctrl 13µM
CC1CCCN(C(=O)c2cc3c(s2)CCN(C(=O)c2ccc(Cl)cc2)C3)C1 (centres undefined)	HEK293 tox 45µM, 3T3 cytotox inconclusive | Npr1 antag conf 27µM | NPR2 antag 27µM | FLuc inh counter inactive | GloSensor ctrl 24µM
Cc1cnc(C2CN(S(=O)(=O)c3ccccc3)C2)n1Cc1cccnc1	none (no result: NPR1 antag, FLuc inh)
